From PubChem
LmPK inh: qHTS Assay for Inhibitors of Leishmania Mexicana Pyruvate Kinase (LmPK) | 290,000 compounds, 0.37% hits | Q27686 | purified LmPK, Kinase-Glo ATP luminescence, 1 h | Potency, µM (series often up to 57.5 µM), inactives show at the top dose activity change, negative = inhibition, usual class: inhibitors | AID 1721, 2009; also: potency is read from the fitted curve at half-maximal effect; % is scaled to controls: 0 for no effect and ±100 for the full control effect
Target sequence (Q27686 whole entry, looked up): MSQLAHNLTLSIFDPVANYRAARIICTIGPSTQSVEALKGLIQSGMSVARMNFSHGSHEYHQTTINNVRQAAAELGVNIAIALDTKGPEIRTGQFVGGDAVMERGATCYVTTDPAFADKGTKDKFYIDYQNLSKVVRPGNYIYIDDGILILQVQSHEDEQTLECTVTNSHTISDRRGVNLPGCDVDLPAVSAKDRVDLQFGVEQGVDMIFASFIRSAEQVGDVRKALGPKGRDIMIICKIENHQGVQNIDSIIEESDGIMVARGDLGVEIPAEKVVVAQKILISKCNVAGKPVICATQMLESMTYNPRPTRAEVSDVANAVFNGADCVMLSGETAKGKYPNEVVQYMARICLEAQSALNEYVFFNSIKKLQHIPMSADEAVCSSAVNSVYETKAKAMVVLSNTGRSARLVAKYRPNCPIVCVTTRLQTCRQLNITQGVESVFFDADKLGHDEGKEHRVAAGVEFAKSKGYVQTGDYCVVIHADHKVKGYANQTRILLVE
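ATP generated from ADP (0.1 mM) and PEP (0.5 mM) by 0.1 nM LmPK over 1 h at room temperature (pH 7.2 imidazole buffer) was detected by coupled luciferase luminescence. Values were normalized to uninhibited and no-enzyme wells.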
Cycloheximide cs: Cycloheximide Counterscreen for Small Molecule Inhibitors of Shiga Toxin; cell reporter, cycloheximide protein synthesis inhibition counterscreen; max response, %; 300,000 compounds, 12% hits; AID 2314, 2010; in the data active = max response mostly above about 13%, no sharp cut-off; inactive = mostly below about 14%; also: read at 38.3 µM for the half of the compounds with a filed dose; 0% is about no effect
Pf growth 48h: Primary qHTS for delayed death inhibitors of the malarial parasite plastid, 48 hour incubation | P. falciparum luciferase growth in erythrocytes, 48 h | Potency, µM (doses to about 28.7 µM), without a hit: at the highest dose activity change, negative = inhibition, usual class: inhibitors | 310,000 compounds, 5.9% hits; also: potency is read from the fitted curve at half-maximal effect; % is scaled to controls: 0 for no effect and ±100 for the full control effect
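A one-generation exposure of luciferase-tagged malaria parasites in RPMI 1640/Albumax erythrocyte culture, 37 C and 5% CO2. Inhibition is inferred from decreased luminescence after adding detection reagent.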
Pf growth 96h: Primary qHTS for delayed death inhibitors of the malarial parasite plastid, 96 hour incubation. 320,000 compounds, 6.9% hits. P. falciparum luciferase reporter growth, 96 h. Potency, µM (titrated, usually from 28.7 µM), for inactives: at the top dose activity change, negative = inhibition, actives largely listed as inhibitors; also: potency is read from the fitted curve at half-maximal effect; % is scaled to controls: 0 for no effect and ±100 for the full control effect
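Plates of compound plus infected erythrocytes (2% hematocrit, 0.05% parasitemia final) incubate 96 hours, 37 C, 5% CO2. Detection reagent added; reduced luminescence from the parasites' luciferase reporter flags inhibition.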
Shiga toxin inh: A qHTS for Small Molecule Inhibitors of Shiga Toxin; Vero cells, Shiga toxin protein synthesis inhibition reporter; inhibition, % at 38.7 µM; 290,000 compounds, 9.2% hits; AID 2315, 2010; in the data active = inhibition mostly above about 28%, no sharp cut-off; inactive = mostly below about 43%; also: 0% is about no effect
Starred values were filed as active, the others as inactive; ? = inconclusive; nt = no result shown. A selection: hits, their analogues and other compounds. The true share with any hit is near 22%. Unless noted, calls follow the shape of the dose curve; as a rule, active = well fitted inhibition curve with a large enough effect; inconclusive = small, poorly fitted or top-dose-only effect, or another doubt; inactive = no such curve, though single readings can be large or run the other way.

SMILES	LmPK inh	Cycloheximide cs	Pf growth 48h	Pf growth 96h	Shiga toxin inh
CCOc1ccc2c(c1)nc(C)n2C	-4.1%	6.6	50.5%	0.0%	18.0
O=C(OCc1nnc(-c2ccccc2)o1)c1ccc2c(c1)OCO2	-3.6%	14.9	15.3%	?	23.1
O=C(NCCOc1ccccc1)C1CCC(=O)N(CCc2ccc(Cl)cc2)C1 (configuration not stated)	-0.9%	19.4*	-2.9%	?	32.5
O=C(N/N=C/c1c(O)n(Cc2ccccc2)c(=O)c2ccccc12)c1cccnc1	3.1%	2.4	?	14.7µM*	-6.4
O=C(c1cc(F)ccc1F)C1CCCN(C(=O)CCN2CCCCO2)C1 (configuration not stated)	-0.4%	16.7*	24.5%	?	22.7
CC(C)c1ccc(NC2=CC(=O)CC(C)(C)C2)cc1	1.0%	18.9	-24.9%	4.65µM*	28.9
O=C(c1n[nH]c2ccccc12)N1CCN(S(=O)(=O)c2ccc(Cl)cc2)CC1	nt	nt	2.08µM*	?	nt
CNC(=O)[C@H](C)[C@@H]1C[C@@]1(C)[C@@H](NC(=O)OCc1ccccc1)c1ccccc1	2.2%	-0.7	13.1µM*	?	-2.2
Cc1cc(C)cc(NC(=S)N2CCN(S(=O)(=O)c3ccccc3)CC2)c1	-5.2%	6.1	?	3.7µM*	-13.6
COc1cccc(C(=O)NCC(C)(C)SCc2ccc(F)cc2)c1	0.2%	-2.6	0.0%	7.5%	-7.5
COc1c2c(c(C)c3c1C(=O)OC3)O[C@@]1(C)CC[C@@]3(O)C(C)(C)OC(=O)CC[C@]3(C)[C@H]1C2	6.4%	-5.6	0.1%	-1.7%	1.8
CCCOc1ccc(-c2nc(C#N)c(N3CCC(C(N)=O)CC3)o2)cc1	0.1%	-4.1	-2.0%	10.4µM*	15.4
CSCC[C@H](NC(=O)[C@H](CC(C)C)NC(=O)[C@@H]1CCCN1C(=O)[C@H](Cc1ccccc1)NC(=O)[C@H](Cc1ccccc1)NC(=O)[C@H](CCC(N)=O)NC(=O)[C@H](CCC(N)=O)NC(=O)[C@@H]1CCCN1C(=O)[C@H](CCCCN)NC(=O)[C@@H]1CCCN1C(=O)[C@@H](N)CCCN=C(N)N)C(N)=O	nt	0.4	nt	nt	2.2
O=[N+]([O-])c1ccccc1CNCCCCCO	nt	nt	-22.4%	63.6%	nt
N#Cc1cc([N+](=O)[O-])c(-n2nnc3ccccc32)c([N+](=O)[O-])c1	11.0%	-4.2	73.9%	134.2%	11.4
CCCCCn1c(=O)[nH]c2cc(C(=O)NCCCN3CCCCC3CC)ccc2c1=O (configuration not stated)	5.2%	-6.1	?	?	-2.4
O=C(CC1Oc2ccccc2NC1=O)NCc1ccccc1 (configuration not stated)	-2.5%	-2.9	nt	-4.5%	14.0
Cc1noc(C)c1COC(=O)c1ccc(S(=O)(=O)NCc2ccco2)cc1	2.7%	16.4*	-3.1%	?	56.5
O=C(CC1C(=O)N(c2ccc(Cl)cc2)C(=S)N1CCc1ccncc1)Nc1ccc(F)cc1 (configuration not stated)	4.4%	-4.5	?	?	-24.2
CC1(C)CC(=O)c2cnc(N3CCc4ccccc43)nc2C1	-5.6%	50.6*	188.6%	184.5%	88.2*
CN(C(=O)CN1CCCCCC1)c1c(N)n(Cc2ccccc2)c(=O)[nH]c1=O	nt	nt	-1.4%	-20.7%	nt
COc1ccc(C(=O)Nc2cc(C)nn2-c2cccc(F)c2)cc1OC	1.2%	-4.2	17.7%	?	-8.7
O=C(/C=C/c1ccccc1)Nc1cccc(C(=O)O)c1	?	34.7*	0.262µM*	?	23.5*
COc1cccc(N/C=C/C(=O)c2ccc(Cl)cc2)c1	?	62.6*	284.7%	-1.7%	92.2*
COc1cc(CNC(=O)c2ccc3oc(C(C)C)nc3c2)cc(OC)c1	2.0%	14.3*	?	10.6%	14.6
SMILES	LmPK inh	Cycloheximide cs	Pf growth 48h	Pf growth 96h	Shiga toxin inh
Cc1cccc2cc(-c3nc4ccc(C(=O)O)cc4[nH]3)c(=O)oc12	-5.3%	24.6*	105.1%	11.3%	37.1*
COc1cccc(CN2CCN(S(=O)(=O)c3ccc(Br)cc3)CC2)c1	2.9%	-2.9	4.7%	nt	-1.4
CCOC(=O)CSc1nnc(-c2ccc(OC)cc2OC)o1	-2.0%	1.7	-21.3%	?	1.6
COc1ccccc1Oc1cc(C#N)c(C#N)cc1-n1nnc2ccccc21	6.3%	-3.0	9.28µM*	2.33µM*	-22.6
CC(=O)OCC(NC(=O)C1CCCN1C(=O)OC(C)(C)C)C1OC(n2cc(F)c(=O)[nH]c2=O)C(OC(C)=O)C1OC(C)=O (configuration not stated)	nt	-3.7	nt	nt	19.1
C/C(=N/NC(=O)c1ccncc1)c1ccc(NC(=O)c2ccccc2)cc1	-11.7%	8.8	41.9%	?	22.2
CC1CCN(CC(=O)Nc2cccc(C(=O)Nc3cccc(C(F)(F)F)c3)c2)CC1	-0.5%	-3.0	1.31µM*	0.928µM*	-3.5
O=C(Nc1ccccc1)c1ccc(S(=O)(=O)NCc2ccco2)cc1	4.0%	-0.9	-1.0%	1.4%	-7.4
Cc1ccc(C2=NCCn3c2c2ccc(C(F)(F)F)cc2[n+]3[O-])cc1	nt	nt	10.4µM*	?	nt
Cc1ccc(-c2cc(C(=O)N/N=C/c3ccc([N+](=O)[O-])o3)c3ccccc3n2)o1	-4.6%	32.2*	-25.3%	3.29µM*	79.6*
CC(C)Oc1ccc(C(=O)Nc2ccc(S(=O)(=O)N3CCN(C)CC3)cc2)cc1	-0.3%	-2.2	?	?	1.2
Cc1cccc(C(=O)NC(=S)NNC(=O)COc2c(C)cccc2C)c1	2.3%	-0.6	18.8%	-5.7%	-2.0
CC1(C2CC2)NC(=O)N(CC(=O)NCc2ccc(Cl)cc2Cl)C1=O (configuration not stated)	nt	nt	3.4%	-6.1%	nt
CCC1=Nc2cc(C(=O)NCCCN3CCOCC3)ccc2Sc2ccccc21	1.4%	8.3	?	?	-6.7
CC1CCCCN1CCNC(=O)c1cc2c(-c3ccccc3F)nn(C)c2s1 (configuration not stated)	2.4%	-7.1	nt	-19.9%	-10.6
COC(=O)c1sccc1NC(=O)Nc1ccc(C(C)=O)cc1	-24.9%	45.3*	51.5%	258.7%	53.0*
O=C(CSc1nnc(Nc2ccccc2)s1)Nc1ccc(S(=O)(=O)N2CCOCC2)cc1	3.3%	6.8	nt	-27.4%	-3.6
CCS(=O)(=O)N1CCCC(C(=O)NCCCN2CCCC2=O)C1 (configuration not stated)	0.4%	5.0	7.4%	10.4µM*	-16.4
O=[N+]([O-])c1cc(/C=N/O)ccc1Oc1ccccc1Cl	-4.2%	52.5*	94.7%	-9.0%	50.1*
COC(=O)/C(=C1/Oc2ccc(C)cc2S1)C(F)(F)F	-1.2%	24.5*	36.1%	?	56.5*
CC(C)OC(=O)c1ccc(NC(=O)CSc2nc3ncccc3[nH]2)cc1	1.0%	22.9*	-28.5%	?	46.0*
